MLL AF4-AF9 inh = MLL-AF4/AF9 protein interaction inhibition | P42568 | AlphaScreen, biotin-AF4 peptide binding to FLAG-AF9 | inhibition, % at 10 µM | hit rate 0.47% among 350,000 | AID 651704;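 active means every replicate reaching a set inhibition limit, whatever the replicate mean, cut at about 25% in these data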
Target sequence (P42568 whole entry, looked up): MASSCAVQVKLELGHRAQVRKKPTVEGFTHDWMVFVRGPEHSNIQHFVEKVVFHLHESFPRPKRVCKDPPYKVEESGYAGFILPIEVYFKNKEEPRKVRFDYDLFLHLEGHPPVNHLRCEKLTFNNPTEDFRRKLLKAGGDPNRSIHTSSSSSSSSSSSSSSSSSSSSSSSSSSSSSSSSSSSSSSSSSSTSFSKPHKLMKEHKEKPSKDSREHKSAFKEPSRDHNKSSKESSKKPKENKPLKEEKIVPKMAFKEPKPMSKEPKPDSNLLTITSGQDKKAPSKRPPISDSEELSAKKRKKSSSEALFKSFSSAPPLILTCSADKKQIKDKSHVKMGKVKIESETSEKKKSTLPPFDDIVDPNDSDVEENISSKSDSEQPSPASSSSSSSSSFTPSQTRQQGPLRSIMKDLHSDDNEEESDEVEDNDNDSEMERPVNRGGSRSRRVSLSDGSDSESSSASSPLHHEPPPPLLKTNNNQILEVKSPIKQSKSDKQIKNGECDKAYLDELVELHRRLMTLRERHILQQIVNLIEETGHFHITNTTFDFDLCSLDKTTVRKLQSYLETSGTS
ERAP1 inh = inhibitors of human ERAP1 aminopeptidase; Q9NZ08; recombinant ERAP1, Leu-AMC fluorescence, 60 min; inhibition, % at 10.7 µM; hit rate 0.15% among 340,000; AID 652197;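 active means mean replicate inhibition of at least 30%, or all replicates individually reaching that 30% level; inactive means mean below 30% and not every replicate reaching it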
INS-1E GSIS act = GLuc luminescence reporter in INS-1E cells, primary screen for activators of glucose-dependent secretion of insulin | INS-1E GLuc reporter insulin secretion, 2-3 h | activation, % at 16.6 µM | hit rate 0.61% among 370,000 | AID 743287;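 active means lowest replicate activation of at least 40%, so every replicate reaches that level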
PGC1a acetyl inh = lowers PGC1a acetylation signal in U2OS cells. AID 651687. AlphaScreen anti-acetyl-lysine; with virally co-expressed GCN5 acetyltransferase. inhibition, % at 15.6 µM. hit rate 0.17% among 350,000;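 active means every replicate shows inhibition of at least 40%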
RAD52 anneal inh = inhibitors of human RAD52 DNA annealing | AID 651710 | P43351 | recombinant RAD52 DNA annealing, FRET fluorescence | hit rate 0.46% among 360,000 | inhibition, % at 18.7 µM;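 active means every replicate showing at least 50% inhibition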
RAD54 branch = inhibitors of human RAD54 branch migration; AID 602329; hit rate 0.14% among 360,000; RAD54 Holliday junction branch migration, FAM/BHQ fluorescence; inhibition, % at 10.4 µM;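 active means mean normalized replicate activity at least 40 and at least half of replicates scoring 40 or more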;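 further: inhibitors cause a drop in the FAM fluorescence signal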
A number is an active result; ! = a repeat was not active. Most compounds without a hit are left out; they make up all but 1.4% or so of the library.

Screening COCC(=O)N(C[C@@H]1N[C@H](CO)[C@H]1c1ccc(C2=CCCC2)cc1)C(C)C returned INS-1E GSIS act inactive, PGC1a acetyl inh inactive and RAD54 branch inactive.
`COc1ccc(-c2cc(C(=O)O)c3c(C)nn(-c4ccccn4)c3n2)cc1` gave INS-1E GSIS act inactive.
`COc1c(-c2ccc(O)c(O)c2)oc2cc(O)cc(O)c2c1=O` gave MLL AF4-AF9 inh inactive, INS-1E GSIS act 69.8, PGC1a acetyl inh inactive, RAD52 anneal inh inactive and RAD54 branch inactive.
Screening CCOc1ccc(CCNC(=O)Nc2ccccc2C)cc1OCC returned MLL AF4-AF9 inh inactive, ERAP1 inh inactive, INS-1E GSIS act inactive, RAD52 anneal inh inactive and RAD54 branch inactive.
For CCCCCc1c(-c2ccc(F)cc2F)ncn1CCc1ccccc1OC the results were MLL AF4-AF9 inh inactive, ERAP1 inh inactive, INS-1E GSIS act 104.2 and RAD52 anneal inh inactive.
Screening Cc1cc2c(=Cc3ccc(N(C)C)cc3)c3ccccc3n2[n+]1C returned MLL AF4-AF9 inh 30, ERAP1 inh inactive, INS-1E GSIS act inactive and RAD52 anneal inh inactive.
Screening O=C(c1cccc([N+](=O)[O-])c1)N1CCc2ccccc21 returned MLL AF4-AF9 inh inactive, ERAP1 inh inactive, PGC1a acetyl inh inconclusive, RAD52 anneal inh inactive and RAD54 branch inactive.
For NC(=O)c1cccnc1Oc1ccccc1 the results were MLL AF4-AF9 inh inactive, INS-1E GSIS act inactive, PGC1a acetyl inh inactive, RAD52 anneal inh inactive and RAD54 branch inactive.
For N=C(N)c1ccc(Cl)cc1 the results were MLL AF4-AF9 inh inactive, ERAP1 inh inactive, INS-1E GSIS act inactive and RAD52 anneal inh inactive.
Screening CCNC(=S)NNC(=O)c1csc2ccccc12 returned INS-1E GSIS act inactive, PGC1a acetyl inh 58.6 and RAD54 branch inactive.
`FC(F)(F)c1ccc2c(c1)nc1n2CCCC1` gave PGC1a acetyl inh inactive and RAD54 branch inactive.
For Cc1cc(/C=C2/SC(=O)N(CC(=O)N3CCOCC3)C2=O)c(C)n1-c1ccccc1F the results were MLL AF4-AF9 inh inactive, ERAP1 inh inactive, INS-1E GSIS act 51.5 and RAD52 anneal inh inactive.
`O=C(Nc1cccc([N+](=O)[O-])c1)N1CCCCCC1` gave MLL AF4-AF9 inh inactive, ERAP1 inh inactive, INS-1E GSIS act 63, PGC1a acetyl inh inactive, RAD52 anneal inh inactive and RAD54 branch inactive.
`CCc1ccc(NC2=CC(=O)CC(C)(C)C2)cc1` gave MLL AF4-AF9 inh inactive, ERAP1 inh inactive, INS-1E GSIS act inactive, RAD52 anneal inh inactive and RAD54 branch inactive.
For CCCCc1c(Cc2cccc(F)c2)ncn1CCc1ccccc1OC the results were MLL AF4-AF9 inh inactive, ERAP1 inh inactive, INS-1E GSIS act 123.5 and RAD52 anneal inh inactive.
For CC(C)=CCC[C@H](C)CC1Cc2[nH]c(=S)[nH]c(=O)c2C(c2ccc(F)cc2)O1 (stereo partly drawn) the results were MLL AF4-AF9 inh inactive, ERAP1 inh inactive, INS-1E GSIS act inactive, PGC1a acetyl inh inactive, RAD52 anneal inh inactive and RAD54 branch inactive.
Screening COc1ccc2c3c(n(C)c2c1)[C@H](CO)NCC31CCN(Cc2ccc(Cl)cc2)CC1 returned MLL AF4-AF9 inh 44, INS-1E GSIS act inactive and PGC1a acetyl inh inactive.
For O=C(CN1CCOCC1)NCC[C@@H]1CC[C@@H](NC(=O)Nc2ccc(F)cc2)[C@@H](CO)O1 the results were MLL AF4-AF9 inh inactive, ERAP1 inh inactive, INS-1E GSIS act inactive, PGC1a acetyl inh inactive, RAD52 anneal inh inactive and RAD54 branch inactive.
Screening CCC(=O)N1[C@H](CO)[C@@H](c2ccccc2)C12CN(Cc1cccnc1)C2 returned MLL AF4-AF9 inh inactive, ERAP1 inh inactive, INS-1E GSIS act inactive, PGC1a acetyl inh inactive and RAD52 anneal inh inactive.
Screening CCC(=O)Nc1ccc2c(c1)C(=O)N(C)C[C@@H](OC)[C@H](C)CN(Cc1cncnc1)[C@@H](C)CO2 returned INS-1E GSIS act inactive and PGC1a acetyl inh inactive.
CC1(Cc2cc(Cl)ccc2C(F)(F)F)C(=O)Nc2ccc(-c3ccc(F)c(Cl)c3)cc21 (stereo not drawn) was read as MLL AF4-AF9 inh inactive, ERAP1 inh inactive, INS-1E GSIS act 282.9, PGC1a acetyl inh inactive, RAD52 anneal inh inactive and RAD54 branch inactive.
For CCOc1ccc2oc(C(=O)NCC(c3ccco3)N(C)C)c(C)c2c1 (stereo not drawn) the results were MLL AF4-AF9 inh inactive, ERAP1 inh inactive, INS-1E GSIS act inactive, PGC1a acetyl inh inactive, RAD52 anneal inh inactive and RAD54 branch inactive.
For CCOc1ccc(CCNC(=O)CS(=O)(=O)Cc2nc(-c3ccc(OC)cc3)oc2C)cc1 the results were MLL AF4-AF9 inh inactive, ERAP1 inh inactive, INS-1E GSIS act inactive, PGC1a acetyl inh inactive, RAD52 anneal inh inactive and RAD54 branch inactive.
CN(CCO)C(=O)c1c(NC(=O)c2ccccc2)sc2c1CCCC2 was read as MLL AF4-AF9 inh inactive, ERAP1 inh inactive, INS-1E GSIS act inactive, PGC1a acetyl inh inactive, RAD52 anneal inh inactive and RAD54 branch inactive.
Screening CCCCCc1cc(=O)oc2c(C(CCN3CCCC(C)C3)c3ccc(N(C)C)cc3)c(OC)cc(OC)c12 (stereo not drawn) returned PGC1a acetyl inh inactive and RAD54 branch inactive.
`COc1ccc(C(=O)Nc2ccccc2C(=O)NCC2CCCO2)cc1` (stereo not drawn) gave MLL AF4-AF9 inh inactive, ERAP1 inh inactive, INS-1E GSIS act 52, PGC1a acetyl inh inactive, RAD52 anneal inh inactive and RAD54 branch inactive.
`C[C@H]1CN(C)C(=O)Cc2cc(N(C)C)ccc2O[C@@H]1CN(C)C(=O)OC(C)(C)C` gave INS-1E GSIS act inactive.
`CCN1[C@@H]2c3ccc(/C=C/c4ccccc4)c(=O)n3C[C@H]1[C@H](CO)[C@H]2C(=O)N1CCOCC1` gave MLL AF4-AF9 inh inactive, ERAP1 inh 39.7, INS-1E GSIS act inactive, RAD52 anneal inh inactive and RAD54 branch inactive.
For COc1nc(NCCc2ccc(OC)c(OC)c2)nc(OC)n1 the results were PGC1a acetyl inh inactive and RAD54 branch inactive.
C[C@H](CO)N1C[C@H](C)[C@@H](CN(C)Cc2ccc(-c3ccccc3)cc2)Oc2ccc(NC(=O)Nc3cccc4ccccc34)cc2CC1=O was read as INS-1E GSIS act inactive.

Bioassay records deposited in PubChem BioAssay by Broad Institute.
